Experimental data published in PubChem BioAssay AID1159580 (chemical genetic matrix, 2015).
About 2,000 (36%) of roughly 5,500 compounds were called active. Roughly 18% stayed inconclusive and do not appear here. Rule as the data show it: active = normalized growth mostly below about 0.91 (no sharp cut-off); inconclusive = no clear call, values can overlap the other calls; inactive = mostly above about 0.92. The list shows a part of the results.

Experiment: chemical genetic growth profiling, strain panel (AID 1159580);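 also: tested at 20 µM; growth read once vehicle control cultures reached saturation at 30 °C; 1 = growth at the plate median or of vehicle wells; lower values mean less growth of the strain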
Conditions: growth OD

Measured: normalized growth

COc1ccc2cc([C@H](C)CO)ccc2c1
inactive: S. cerevisiae deletion strains, locus YJR066W, strain TOR1, stronger effect = lower value 0.935 | S. cerevisiae deletion strains, locus YJR075W, strain HOC1, stronger effect = lower value 0.998 | S. cerevisiae deletion strains, locus YKL009W, strain mrt4, stronger effect = lower value 0.935 | S. cerevisiae deletion strains, locus YKL068W, stronger effect = lower value 0.975 | S. cerevisiae deletion strains, locus YKL085W, strain MDH1 (second series), stronger effect = lower value 0.949 | S. cerevisiae deletion strains, locus YKL085W, strain MDH1, stronger effect = lower value 0.949 | S. cerevisiae deletion strains, locus YKL160W, strain elf1, stronger effect = lower value 1 | S. cerevisiae deletion strains, locus YKL190W, strain CNB1, stronger effect = lower value 0.995 | S. cerevisiae deletion strains, locus YKR001C, strain vps1, stronger effect = lower value 0.97 | S. cerevisiae deletion strains, locus YKR026C, strain gcn3, stronger effect = lower value 1.01 | S. cerevisiae deletion strains, locus YKR091W, strain srl3, stronger effect = lower value 1.01 | S. cerevisiae deletion strains, locus YLL001W, strain dnm1, stronger effect = lower value 1.01 | S. cerevisiae deletion strains, locus YLL026W, stronger effect = lower value 1.01 | S. cerevisiae deletion strains, locus YLL041C, strain sdh2, stronger effect = lower value 1.01 | S. cerevisiae deletion strains, locus YLR027C, strain aat2, stronger effect = lower value 1.01 | S. cerevisiae deletion strains, locus YLR039C, strain RIC1, stronger effect = lower value 0.991 | S. cerevisiae deletion strains, locus YLR058C, strain SHM2, stronger effect = lower value 0.977 | S. cerevisiae deletion strains, locus YLR102C, strain apc9, stronger effect = lower value 0.966 | S. cerevisiae deletion strains, locus YLR113W, strain HOG1, stronger effect = lower value 0.929 | S. cerevisiae deletion strains, locus YLR221C, strain rsa3, stronger effect = lower value 1.01 | S. cerevisiae deletion strains, locus YLR258W, strain gsy2, stronger effect = lower value 1.01 | S. cerevisiae deletion strains, locus YLR262C, strain YPT6 (second series), stronger effect = lower value 1.01 | S. cerevisiae deletion strains, locus YLR262C, strain YPT6, stronger effect = lower value 0.9 | S. cerevisiae deletion strains, locus YLR268W, strain sec22, stronger effect = lower value 1.03 | S. cerevisiae deletion strains, locus YLR320W, strain mms22, stronger effect = lower value 1.02 | S. cerevisiae deletion strains, locus YLR330W, strain CHS5, stronger effect = lower value 0.992 | S. cerevisiae deletion strains, locus YLR342W, strain FKS1 (second series), stronger effect = lower value 0.969 | S. cerevisiae deletion strains, locus YLR342W, strain FKS1, stronger effect = lower value 1.01 | S. cerevisiae deletion strains, locus YLR357W, strain rsc2, stronger effect = lower value 1 | S. cerevisiae deletion strains, locus YLR370C, strain arc18, stronger effect = lower value 1.01 | S. cerevisiae deletion strains, locus YLR371W, strain rom2, stronger effect = lower value 0.918 | S. cerevisiae deletion strains, locus YLR384C, strain iki3, stronger effect = lower value 1.01 | S. cerevisiae deletion strains, locus YLR418C, strain cdc73, stronger effect = lower value 0.968 | S. cerevisiae deletion strains, locus YML016C, strain PPZ1, stronger effect = lower value 0.989 | S. cerevisiae deletion strains, locus YML032C, strain rad52, stronger effect = lower value 0.989 | S. cerevisiae deletion strains, locus YML120C, strain ndi1, stronger effect = lower value 1.01 | S. cerevisiae deletion strains, locus YMR058W, strain fet3, stronger effect = lower value 1.01 | S. cerevisiae deletion strains, locus YMR078C, strain ctf18, stronger effect = lower value 0.969 | S. cerevisiae deletion strains, locus YMR125W, strain sto1, stronger effect = lower value 1.01 | S. cerevisiae deletion strains, locus YMR129W, stronger effect = lower value 1.02 | S. cerevisiae deletion strains, locus YMR205C, strain PFK2, stronger effect = lower value 1.02 | S. cerevisiae deletion strains, locus YMR223W, strain ubp8, stronger effect = lower value 0.964 | S. cerevisiae deletion strains, locus YMR231W, strain pep5, stronger effect = lower value 1.01 | S. cerevisiae deletion strains, locus YMR263W, strain SAP30, stronger effect = lower value 0.985 | S. cerevisiae deletion strains, locus YMR307W, strain GAS1, stronger effect = lower value 1.04 | S. cerevisiae deletion strains, locus YNL067W, strain RPL9B, stronger effect = lower value 0.991 | S. cerevisiae deletion strains, locus YNL071W, strain lat1, stronger effect = lower value 1.01 | S. cerevisiae deletion strains, locus YNL128W, strain TEP1, stronger effect = lower value 0.979 | S. cerevisiae deletion strains, locus YNL153C, strain GIM3, stronger effect = lower value 0.996 | S. cerevisiae deletion strains, locus YNL183C, strain NPR1, stronger effect = lower value 0.917 | S. cerevisiae deletion strains, locus YNL209W, strain ssb2, stronger effect = lower value 1.01 | S. cerevisiae deletion strains, locus YNL233W, strain BNI4, stronger effect = lower value 1.01 | S. cerevisiae deletion strains, locus YNL248C, strain rpa49, stronger effect = lower value 0.968 | S. cerevisiae deletion strains, locus YNL250W, strain rad50, stronger effect = lower value 0.956 | S. cerevisiae deletion strains, locus YNL271C, strain bni1, stronger effect = lower value 0.979 | S. cerevisiae deletion strains, locus YNL298W, strain CLA4, stronger effect = lower value 0.949 | S. cerevisiae deletion strains, locus YNL307C, strain MCK1, stronger effect = lower value 0.97 | S. cerevisiae deletion strains, locus YNL322C, strain KRE1 (second series), stronger effect = lower value 1.01 | S. cerevisiae deletion strains, locus YNL322C, strain KRE1, stronger effect = lower value 0.996 | S. cerevisiae deletion strains, locus YNR049C, strain mso1, stronger effect = lower value 1.01 | S. cerevisiae deletion strains, locus YNR052C, strain pop2, stronger effect = lower value 0.975 | S. cerevisiae deletion strains, locus YOL006C, strain TOP1, stronger effect = lower value 0.91 | S. cerevisiae deletion strains, locus YOL012C, strain htz1 1.3 | S. cerevisiae deletion strains, locus YOL147C, strain pex11, stronger effect = lower value 0.941 | S. cerevisiae deletion strains, locus YOR001W, strain rrp6, stronger effect = lower value 1.02 | S. cerevisiae deletion strains, locus YOR061W, strain CKA2, stronger effect = lower value 0.968 | S. cerevisiae deletion strains, locus YOR069W, strain VPS5, stronger effect = lower value 0.988 | S. cerevisiae deletion strains, locus YOR070C, strain gyp1, stronger effect = lower value 1.01 | S. cerevisiae deletion strains, locus YOR080W, strain dia2, stronger effect = lower value 1.01 | S. cerevisiae deletion strains, locus YOR083W, strain WHI5, stronger effect = lower value 1.01 | S. cerevisiae deletion strains, locus YOR106W, strain vam3, stronger effect = lower value 1 | S. cerevisiae deletion strains, locus YOR136W, strain idh2, stronger effect = lower value 0.977 | S. cerevisiae deletion strains, locus YOR144C, strain elg1, stronger effect = lower value 0.978 | S. cerevisiae deletion strains, locus YOR184W, strain ser1, stronger effect = lower value 0.95 | S. cerevisiae deletion strains, locus YOR231W, strain MKK1, stronger effect = lower value 0.937 | S. cerevisiae deletion strains, locus YOR265W, strain rbl2, stronger effect = lower value 1.01 | S. cerevisiae deletion strains, locus YOR270C, strain vph1, stronger effect = lower value 0.997 | S. cerevisiae deletion strains, locus YOR290C, strain snf2, stronger effect = lower value 0.998 | S. cerevisiae deletion strains, locus YOR316C, strain cot1, stronger effect = lower value 0.976 | S. cerevisiae deletion strains, locus YPL051W, strain arl3, stronger effect = lower value 1.01 | S. cerevisiae deletion strains, locus YPL055C, strain LGE1, stronger effect = lower value 0.98 | S. cerevisiae deletion strains, locus YPL078C, strain atp4, stronger effect = lower value 1.01 | S. cerevisiae deletion strains, locus YPL106C, strain sse1, stronger effect = lower value 1.04 | S. cerevisiae deletion strains, locus YPL240C, strain hsp82, stronger effect = lower value 1.01 | S. cerevisiae deletion strains, locus YPL241C, strain CIN2, stronger effect = lower value 0.985 | S. cerevisiae deletion strains, locus YPL256C, strain CLN2, stronger effect = lower value 0.924 | S. cerevisiae deletion strains, locus YPR119W, strain clb2, stronger effect = lower value 0.971 | S. cerevisiae deletion strains, locus YPR141C, strain kar3, stronger effect = lower value 0.959 | S. cerevisiae deletion strains, locus YPR163C, strain tif3, stronger effect = lower value 0.978 | S. cerevisiae deletion strains, locus YPR167C, strain met16, stronger effect = lower value 0.977 | S. cerevisiae deletion strains, strain wtn01, stronger effect = lower value 0.968 | S. cerevisiae strains, strain wild type, stronger effect = lower value 0.979
